Source: publication PMC4081100, “A DNA-binding-site landscape and regulatory network analysis for NAC transcription factors in Arabidopsis thaliana”

Columns and labels:
Assay in all cases: universal protein binding microarray (PBM); transcription factors of Arabidopsis thaliana; high values mean tight binding
GST-ANAC092(1-176) = molecular target: T1, GST-ANAC092(1-176) (Arabidopsis thaliana, UniProt Q9FKA0 1-176); conditions: protein: recombinant; tags: GST; chain copies: 2; dsDNA, one strand shown
T1 sequence: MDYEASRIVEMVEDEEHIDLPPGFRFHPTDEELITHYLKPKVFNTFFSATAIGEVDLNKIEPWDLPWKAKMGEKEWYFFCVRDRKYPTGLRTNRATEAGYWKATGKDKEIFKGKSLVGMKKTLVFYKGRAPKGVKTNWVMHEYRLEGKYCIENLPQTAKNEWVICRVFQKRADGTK
Procedure, shortened: (§1)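 Protein amounts were determined by A280 or anti-GST western blot after glutathione–Sepharose 4B purification of GST-tagged proteins induced in cells, with zinc acetate included for zinc-finger proteins. Duplicate runs at 200 to 500 nM final were done on custom all-10-mer Agilent 4 × 180K arrays made double-stranded by primer extension. The normalised enrichment score (E-score) over gapped and ungapped 8-mers is the measure of binding.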

GST-NTL6(1-168) = GST-NTL6(1-168) (Arabidopsis thaliana, UniProt Q9SCK6 1-168); conditions: protein: recombinant; tags: GST; chain copies: 2; dsDNA, one strand shown
Procedure, shortened: as §1

GST-ANAC055(1-171) = molecular target: T2, GST-ANAC055(1-171) (Arabidopsis thaliana, UniProt Q9LDY8 1-171); conditions: protein: recombinant; tags: GST; chain copies: 2; dsDNA, one strand shown
T2 sequence: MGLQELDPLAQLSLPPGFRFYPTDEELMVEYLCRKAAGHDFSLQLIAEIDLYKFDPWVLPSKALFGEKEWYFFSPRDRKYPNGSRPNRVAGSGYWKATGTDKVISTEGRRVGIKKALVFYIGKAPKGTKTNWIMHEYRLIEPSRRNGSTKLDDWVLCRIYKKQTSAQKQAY
Procedure, shortened: as §1

GST-ATAF1 NAC domain = molecular target: T3, GST-ATAF1 NAC domain (Arabidopsis thaliana, UniProt Q39013 7-158); conditions: protein: recombinant; tags: GST; chain copies: 2; dsDNA, one strand shown
T3 sequence: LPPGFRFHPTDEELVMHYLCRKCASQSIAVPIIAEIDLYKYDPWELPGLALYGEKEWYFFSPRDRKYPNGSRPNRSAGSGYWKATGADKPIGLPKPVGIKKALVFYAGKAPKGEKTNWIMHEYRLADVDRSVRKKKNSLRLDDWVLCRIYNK
Procedure, shortened: as §1

[1] = molecular target: T4, GST-ANAC092(1-285) full length (Arabidopsis thaliana, UniProt Q9FKA0 1-285); conditions: protein: recombinant; tags: GST; chain copies: 2; dsDNA, one strand shown
T4 sequence: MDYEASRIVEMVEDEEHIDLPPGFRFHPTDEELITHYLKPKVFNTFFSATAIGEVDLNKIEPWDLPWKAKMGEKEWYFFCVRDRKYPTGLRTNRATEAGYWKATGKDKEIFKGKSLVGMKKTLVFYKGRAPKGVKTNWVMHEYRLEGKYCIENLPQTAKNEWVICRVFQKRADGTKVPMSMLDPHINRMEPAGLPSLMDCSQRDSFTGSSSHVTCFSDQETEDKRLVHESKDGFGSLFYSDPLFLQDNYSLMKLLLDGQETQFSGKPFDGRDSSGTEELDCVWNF
Procedure, shortened: as §1

GST-NST2(1-184) = molecular target: T5, GST-NST2(1-184) (Arabidopsis thaliana, UniProt Q9M274 1-184); conditions: protein: recombinant; tags: GST; chain copies: 2; dsDNA, one strand shown
T5 sequence: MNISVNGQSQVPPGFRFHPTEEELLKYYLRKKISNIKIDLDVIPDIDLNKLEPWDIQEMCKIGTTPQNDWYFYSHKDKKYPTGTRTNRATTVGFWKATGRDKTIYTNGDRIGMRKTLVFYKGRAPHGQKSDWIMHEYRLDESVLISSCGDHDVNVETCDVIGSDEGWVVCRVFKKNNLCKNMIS
Procedure, shortened: as §1

GST-SND1(1-203) = molecular target: T6, GST-SND1(1-203) (Arabidopsis thaliana, UniProt Q9LPI7 1-203); conditions: protein: recombinant; tags: GST; chain copies: 2; dsDNA, one strand shown
T6 sequence: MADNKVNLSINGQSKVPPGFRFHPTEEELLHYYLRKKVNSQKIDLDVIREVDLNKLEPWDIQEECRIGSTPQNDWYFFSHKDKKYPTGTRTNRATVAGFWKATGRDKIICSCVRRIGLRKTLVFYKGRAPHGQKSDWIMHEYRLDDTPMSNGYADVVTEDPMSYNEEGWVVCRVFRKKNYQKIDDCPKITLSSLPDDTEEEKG
Procedure, shortened: as §1

GST-VND3 NAC domain = molecular target: T7, GST-VND3 NAC domain (Arabidopsis thaliana, UniProt Q9FH59 12-162); conditions: protein: recombinant; tags: GST; chain copies: 2; dsDNA, one strand shown
T7 sequence: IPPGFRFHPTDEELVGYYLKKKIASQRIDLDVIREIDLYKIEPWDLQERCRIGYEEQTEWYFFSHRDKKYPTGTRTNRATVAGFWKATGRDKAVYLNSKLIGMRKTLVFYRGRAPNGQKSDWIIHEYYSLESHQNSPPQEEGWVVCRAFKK
Procedure, shortened: as §1

GST-VND7 NAC domain = molecular target: T8, GST-VND7 NAC domain (Arabidopsis thaliana, UniProt Q9C8W9 9-158); conditions: protein: recombinant; tags: GST; chain copies: 2; dsDNA, one strand shown
T8 sequence: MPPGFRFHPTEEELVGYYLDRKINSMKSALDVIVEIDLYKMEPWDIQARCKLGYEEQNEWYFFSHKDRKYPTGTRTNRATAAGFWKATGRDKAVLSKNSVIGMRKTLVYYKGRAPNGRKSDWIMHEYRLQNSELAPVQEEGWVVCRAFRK
Procedure, shortened: as §1

GST-WRKY1(266-371) = GST-WRKY1(266-371) (Arabidopsis thaliana, UniProt Q9SI37 266-371); conditions: protein: recombinant; tags: GST; dsDNA, one strand shown
Procedure, shortened: as §1

GST-ANAC019 NAC domain = molecular target: T9, GST-ANAC019 NAC domain (Arabidopsis thaliana, UniProt Q9C932 14-162); conditions: protein: recombinant; tags: GST; chain copies: 2; dsDNA, one strand shown
T9 sequence: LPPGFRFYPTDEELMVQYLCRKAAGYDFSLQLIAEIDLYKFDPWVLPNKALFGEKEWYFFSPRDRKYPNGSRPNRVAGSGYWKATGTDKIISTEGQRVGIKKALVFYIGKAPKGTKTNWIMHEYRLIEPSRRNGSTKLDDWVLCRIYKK
Procedure, shortened: as §1

GST-NAP(1-166) = molecular target: T10, GST-NAP(1-166) (Arabidopsis thaliana, UniProt O49255 1-166); conditions: protein: recombinant; tags: GST; chain copies: 2; dsDNA, one strand shown
T10 sequence: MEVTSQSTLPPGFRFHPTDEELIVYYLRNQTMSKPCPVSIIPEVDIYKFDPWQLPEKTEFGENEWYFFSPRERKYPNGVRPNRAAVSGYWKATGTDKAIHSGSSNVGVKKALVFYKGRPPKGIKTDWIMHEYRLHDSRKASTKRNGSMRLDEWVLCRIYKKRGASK
Procedure, shortened: as §1

GST-NTL8 NAC domain = molecular target: T11, GST-NTL8 NAC domain (Arabidopsis thaliana, UniProt Q9XIN7 14-156); conditions: protein: recombinant; tags: GST; chain copies: 2; dsDNA, one strand shown
T11 sequence: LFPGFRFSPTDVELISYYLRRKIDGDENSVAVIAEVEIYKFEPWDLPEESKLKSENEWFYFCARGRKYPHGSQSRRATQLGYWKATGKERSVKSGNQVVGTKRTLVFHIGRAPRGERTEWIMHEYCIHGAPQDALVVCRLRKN
Procedure, shortened: as §1

Sequence of GST-WRKY1(266-371) (Q9SI37 266-371): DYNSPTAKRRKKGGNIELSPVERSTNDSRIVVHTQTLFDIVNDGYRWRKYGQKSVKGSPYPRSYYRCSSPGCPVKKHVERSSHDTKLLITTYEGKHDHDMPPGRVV
Sequence of GST-NTL6(1-168) (Q9SCK6 1-168): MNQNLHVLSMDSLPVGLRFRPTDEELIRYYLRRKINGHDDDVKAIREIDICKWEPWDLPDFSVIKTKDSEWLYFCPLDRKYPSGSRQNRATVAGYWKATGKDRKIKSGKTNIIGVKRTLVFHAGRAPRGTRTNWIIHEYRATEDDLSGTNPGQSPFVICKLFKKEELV

Sequence | binding signal (GST-ANAC092(1-176)) [E-score] | binding signal (GST-NTL6(1-168)) [E-score] | binding signal (GST-ANAC055(1-171)) [E-score] | binding signal (GST-ATAF1 NAC domain) [E-score] | binding signal [1] [E-score] | binding signal (GST-NST2(1-184)) [E-score] | binding signal (GST-SND1(1-203)) [E-score] | binding signal (GST-VND3 NAC domain) [E-score] | binding signal (GST-VND7 NAC domain) [E-score] | binding signal (GST-WRKY1(266-371)) [E-score] | binding signal (GST-ANAC019 NAC domain) [E-score] | binding signal (GST-NAP(1-166)) [E-score] | binding signal (GST-NTL8 NAC domain) [E-score]
AGATTGAC | 0.135 | 0.0646 | 0.0571 | 0.0846 | 0.15 | 0.0869 | 0.179 | 0.0944 | 0.0768 | 0.457 |  |  | 
AACACGTC | 0.397 |  | 0.325 | 0.316 | 0.428 | 0.0538 | 0.12 | 0.343 | 0.312 | 0.131 | 0.33 | 0.262 | 
AGTCAACA | 0.161 | 0.0859 | 0.0844 | 0.152 | 0.0634 | 0.0624 | 0.19 | 0.13 | 0.0805 | 0.488 | 0.125 |  | 0.0937
GCGTGTCA | 0.331 |  | 0.195 | 0.193 | 0.408 | 0.0663 | 0.0867 | 0.0583 | 0.189 | 0.0865 | 0.231 | 0.186 | 
ACACGTCA | 0.484 |  | 0.402 | 0.382 | 0.487 | 0.316 | 0.352 | 0.395 | 0.447 | 0.251 | 0.436 | 0.431 | 
ACACGCAA | 0.498 | 0.0863 | 0.473 | 0.439 | 0.498 | 0.47 | 0.477 | 0.477 | 0.482 | 0.172 | 0.484 | 0.487 | 0.218
ATTACGTC | 0.366 |  | 0.353 | 0.356 | 0.405 | 0.333 | 0.432 | 0.37 | 0.357 | 0.0595 | 0.329 | 0.376 | 
ACAAGTCA | 0.0976 | 0.0563 |  |  | 0.276 | 0.0664 | 0.114 | 0.0796 | 0.0869 | 0.43 |  | 0.146 | 0.0517
ATTACTTC | 0.31 | 0.415 | 0.223 | 0.176 | 0.34 | 0.267 | 0.347 | 0.208 | 0.14 | 0.097 | 0.168 |  | 0.406
GAAAGGAA | 0.21 | 0.32 | 0.168 | 0.188 | 0.2 | 0.228 | 0.234 | 0.209 | 0.231 | 0.0968 | 0.134 |  | 0.422
TAGCGTGA | 0.441 | 0.0555 | 0.114 | 0.17 | 0.454 | 0.228 | 0.42 | 0.242 | 0.191 | 0.0738 | 0.209 |  | 
GTACGGCA | 0.395 |  | 0.362 | 0.385 | 0.439 | 0.178 | 0.236 | 0.424 | 0.425 | 0.0953 | 0.451 | 0.342 | 
AAGTCTAC | 0.0876 | 0.202 | 0.158 | 0.0826 |  | 0.103 | 0.0865 | 0.0561 | 0.0651 | 0.412 |  |  | 
CGTGGTCA | 0.128 |  | 0.0851 | 0.0537 | 0.195 |  | 0.0883 | 0.164 | 0.128 | 0.431 | 0.189 |  | 
ATAACGTA | 0.418 | 0.119 | 0.19 | 0.289 | 0.423 | 0.37 | 0.465 | 0.334 | 0.156 | 0.0761 |  | 0.187 | 
GTAAGTAA | 0.246 | 0.474 | 0.199 | 0.245 | 0.334 | 0.239 | 0.307 | 0.279 | 0.186 | 0.122 | 0.0906 |  | 0.195
TCACGTCA | 0.429 |  | 0.354 | 0.321 | 0.429 | 0.188 | 0.343 | 0.322 | 0.367 | 0.292 | 0.38 | 0.329 | 
CACGTCAG | 0.336 |  | 0.19 | 0.203 | 0.407 |  | 0.0864 | 0.127 | 0.214 | 0.081 | 0.261 | 0.154 | 
CTTTCTTC | 0.137 | 0.295 |  | 0.117 | 0.21 | 0.0636 | 0.181 | 0.074 | 0.0647 | 0.156 |  | 0.0839 | 0.41
CACGTCAA | 0.444 |  | 0.324 | 0.248 | 0.448 | 0.252 | 0.313 | 0.332 | 0.278 | 0.403 | 0.38 | 0.299 | 
AAGTAATA | 0.31 | 0.428 | 0.215 | 0.207 | 0.327 | 0.274 | 0.294 | 0.216 | 0.136 | 0.074 |  | 0.14 | 0.211
ACACGTCT | 0.422 |  | 0.405 | 0.393 | 0.425 | 0.168 | 0.174 | 0.396 | 0.421 | 0.114 | 0.459 | 0.346 | 
TACGTCAA | 0.363 |  | 0.194 | 0.291 | 0.417 | 0.341 | 0.44 | 0.23 | 0.205 | 0.402 | 0.216 | 0.241 | 
GCGTGCAC | 0.372 |  | 0.158 | 0.154 | 0.415 | 0.169 | 0.198 | 0.16 | 0.216 | 0.0555 | 0.255 | 0.145 | 
ATGACGTG | 0.458 |  | 0.366 | 0.317 | 0.463 | 0.258 | 0.326 | 0.366 | 0.322 | 0.0849 | 0.311 | 0.36 | 
AATTACGT | 0.439 | 0.142 | 0.446 | 0.435 | 0.421 | 0.352 | 0.42 | 0.47 | 0.46 | 0.185 | 0.472 | 0.454 | 0.205
